In the library only some 5.4% were active in any assay of this set; here they are far more common.
Gal4-VP16 FLuc: VP16 counterscreen qHTS for inhibitors of ROR gamma transcriptional activity; Drosophila S2 Gal4-VP16 UAS-luciferase, luminescence, 20 h; Potency, µM (doses to about 53.6 µM), without a hit: top-dose activity, negative = inhibition, hits mostly inhibitors; hit rate 3.5% among 310,000; AID 2546, 2010;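 further: Gal4-VP16 expression switched on by copper sulfate through the metallothionein promoter; potency means the concentration at half of the fitted maximal effect; on the % scale 0 is the no-effect control and ±100 the full control effect; nearly all actives have a fitted effect of over 50% in size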
CtBP-E1A inh: qHTS Assay for Inhibitors of the CtBP/E1A Interaction; CtBP / adenovirus E1A interaction (AlphaScreen); AlphaScreen GST-E1A/His-CtBP binding, 1536-well; stronger effect = lower value; activity change, % (test concentration not listed); hit rate 0.49% among 340,000; AID 651724, 2012; in the data active means activity change below about -65%; inconclusive means mostly about -30% to -63%; further: on the % scale 0 is the no-effect control and ±100 the full control effect
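GST-E1A and His-tagged CtBP (125 nM each as 5X stock) were preincubated with pin-transferred compound for 2 h at 37 °C in the dark, then glutathione donor and nickel acceptor beads were added for 1 h before AlphaScreen reading.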
Six1-Eya2 inh: qHTS Assay for Inhibitors of the Six1/Eya2 Interaction | AlphaScreen GST-Six1/His-Eya2 binding, biochemical; stronger effect = lower value | activity change, % (concentration not given with the values) | hit rate 0.56% among 360,000 | AID 651725, 2012; in the data active means activity change below about -65%; inconclusive means mostly about -30% to -63%; further: on the % scale 0 is the no-effect control and ±100 the full control effect
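Six1/Eya2 binding was read as AlphaScreen signal after compounds were pinned into GST-Six1 plus His-tagged Eya2 (5X stock 250/500 nM) in pH 8.0 Tris/NaCl/TCEP buffer, beads added, then incubated 1 h, 37 C, dark.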
RORg inh: qHTS for inhibitors of ROR gamma transcriptional activity; Nuclear receptor ROR-gamma (Mus musculus), P51450; hit rate 5.4% among 310,000; Drosophila S2 Gal4-RORgamma UAS-luciferase reporter, 20 h; AID 2551, 2010; Potency, µM (series often up to 53.6 µM), for the others: at the top dose activity change, negative = inhibition, hits mostly inhibitors; further: potency means the concentration at half of the fitted maximal effect; on the % scale 0 is the no-effect control and ±100 the full control effect; nearly all actives have a fitted effect of over 60% in size
Target sequence (P51450 whole entry, looked up, the tested form may be a part): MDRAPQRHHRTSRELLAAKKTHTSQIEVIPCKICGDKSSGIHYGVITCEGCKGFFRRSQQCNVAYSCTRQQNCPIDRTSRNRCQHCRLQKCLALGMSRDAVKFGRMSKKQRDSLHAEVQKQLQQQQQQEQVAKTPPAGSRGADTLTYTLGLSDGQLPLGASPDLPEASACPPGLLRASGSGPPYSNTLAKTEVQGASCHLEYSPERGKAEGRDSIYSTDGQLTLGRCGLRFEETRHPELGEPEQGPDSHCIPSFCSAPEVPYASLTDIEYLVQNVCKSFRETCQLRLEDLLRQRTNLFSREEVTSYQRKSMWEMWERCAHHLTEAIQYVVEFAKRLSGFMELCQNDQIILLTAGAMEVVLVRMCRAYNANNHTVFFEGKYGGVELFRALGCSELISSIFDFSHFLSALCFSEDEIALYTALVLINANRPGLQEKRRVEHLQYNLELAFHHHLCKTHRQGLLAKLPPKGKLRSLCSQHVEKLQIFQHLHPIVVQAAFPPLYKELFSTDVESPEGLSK
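Drosophila Schneider cells stably carrying a metallothionein-driven Gal4 DBD–ROR gamma fusion and a UAS-Photinus luciferase reporter were exposed to compound for 1 hr, then induced with copper sulfate (700 uM final) for 20 hr at ambient temperature before luminescence reading.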
p53 reactivator: qHTS assay for re-activators of p53 using a Luc reporter. H1299 p53-A138V BP100-luciferase reporter, luminescence, 24 h. Potency, µM (series often up to 92.2 µM), for the others: at the top dose activity change, positive = activation, usual class: activators. hit rate 0.063% among 320,000. AID 504706, 2011; further: potency means the concentration at half of the fitted maximal effect; % of control where 0% means no effect; nearly all actives have a fitted effect of over 45% in size
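H1299 (p53-null), stable ts p53-A138V + BP100-Luc; 1000 cells/well, Opti-MEM/10% FBS; cpd 4 pt, 1:5; 24 h, 37 deg C, 5% CO2; detection reagent 10 min RT; luminescence.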
An asterisk follows results filed as active; ? = inconclusive; . = no result given; [ ] = dose if it differs, or a comment. Unless noted, the call rests on the fitted dose curve; in most records, active means well fitted curve in the direction sought with a large enough effect; inconclusive means small, poorly fitted or top-dose-only effect, or another doubt; inactive means no such curve, though single readings can be large; an effect the other way counts as inactive or inconclusive.

SMILES | Gal4-VP16 FLuc | CtBP-E1A inh | Six1-Eya2 inh | RORg inh | p53 reactivator
CCOc1cc(/C=N/NC(=O)c2ccncc2)ccc1OC(=O)c1ccccc1 | -1.6% | -18.7 | -6.0 | 8.5% | -11.3%
CCN(CC)CCNC(=S)NC(=O)c1cn(-c2ccccc2)nc1-c1ccc(OC)cc1 | 12.6µM* | -22.1 | ? | 7.08µM* | 15.6%
Cc1cc(C)cc(NC(=S)NCCCO)c1 | -2.5% | 6.9 | 9.9 | -40.4% | 1.6%
O=c1o[nH]c(-c2ccccc2)c1-c1ccccc1 | . | 3.6 | -4.4 | . | .
Cc1cc(NC(=O)c2ccc(-c3ccccc3[N+](=O)[O-])o2)no1 | . | -5.7 | -4.5 | . | 22.5%
Cc1ccc(C)c(NC(=O)NCc2ccccn2)c1 | -20.9% | -6.1 | -2.0 | 20.1% | 1.2%
Cc1cc(C)c2c(=O)n(CC(=O)Nc3ccc(Br)c(C)c3)sc2n1 | ? | -6.8 | -9.8 | 12.6µM* | -2.5%
Cc1cccc(C(=O)NC(=S)NNC(=O)c2ccccc2Cl)c1 | ? | -3.2 | -8.8 | 4.47µM* | 19.7%
COc1cccc(/C=N/NC(=O)c2ccoc2C)c1O | 0.501µM* | -91.9* | -74.4* | 0.0631µM* | ?
CCc1ccc(-c2csc(-c3c[nH]c4ccccc34)n2)cc1 | 3.6% | -0.1 | -1.8 | 17.5% | 20µM*
Cc1ccc(S(=O)(=O)N2C[C@H]3C(=O)C[C@@H](c4ccccc4)N(S(C)(=O)=O)[C@H]3C[C@H]2c2ccccc2)cc1 | . | 0.2 | -10.3 | . | .
COc1ccc(-c2cn[nH]c2-c2ccc(OCc3ccc(F)cc3)cc2O)cc1OC | 3.55µM* | -12.2 | -10.8 | 1.58µM* | -11.3%
Nc1ncnc2[nH]c(=O)[nH]c12 | 3.7% | . | . | -8.6% | .
CC1CCN(c2nc(CN3CCCCC3)nc3scc(-c4ccccc4)c23)CC1 | 22.4µM* | -1.8 | -2.0 | 10µM* | -4.1%
COCCn1cnc2cc(C)c(C)cc21 | 13.5% | 2.5 | 7.8 | ? | -3.5%
Cc1ccccc1NC1=C/C(=N\S(=O)(=O)c2cccs2)c2ccccc2C1=O | 5.62µM* | -85.5* | -84.1* | 3.98µM* | -25.7%
COc1cc(C(=O)O/N=C2\C=CC(=O)C=C2C)cc(OC)c1OC | 3.98µM* | -9.0 | -1.0 | 7.08µM* | 19.1%
NC(=O)NCC(N)C(=O)O (stereo unspecified) | -2.5% | . | . | -8.3% | .
O=C1CC(N2CCCCCC2)C(=O)N1c1ccc2c(c1)OCO2 (stereo unspecified) | ? | 9.2 | 3.4 | 10µM* | 20.3%
Oc1[nH]c2ccccc2c1N=NC(=S)NCC1CCCO1 (stereo unspecified) | -10.1% | -5.3 | -25.2 | -12.8% | 6.0%
Oc1ccc2ccccc2c1/C=N/Nc1ccccc1 | ? | 10.7 | -2.4 | ? | 23.6%
COC(=O)CC1C(C)(C)C(=O)C2CC3C4=CC(=O)OC(c5ccoc5)[C@]4(C)CCC3[C@@]1(C)C2=O (stereo partly specified) | -5.0% | . | . | 5.0% | .
O=C(Cn1nnc(-c2ccccc2)n1)N/N=C/c1cccc([N+](=O)[O-])c1O | ? | ? | ? | 1.78µM* | 1.9%
CC(C)(C)C(=O)Cn1ncc(Br)c(Br)c1=O | -9.6%[10 µM] | 7.0 | -0.1 | ? | -12.3%
Cc1ccc(/C=N/NC(=O)c2c(-c3ccccc3)noc2C)c(O)c1 | 3.16µM* | . | . | 3.16µM* | 18.0%
SMILES | Gal4-VP16 FLuc | CtBP-E1A inh | Six1-Eya2 inh | RORg inh | p53 reactivator
COc1cccc(C(=O)N/N=c2/oc3ccccc3cc2C(N)=O)c1 | -1.3% | ? | ? | 31.3% | -1.6%
CCN1CCCC1CNC(=O)c1cc(COc2ccc(C)c(C)c2)on1 (stereo unspecified) | ? | -8.9 | 1.7 | 1.5% | ?
O=C(NCCCCCCNC(=O)OCc1ccccc1)OCc1ccccc1 | . | -5.0 | 0.7 | . | .
CCNC(=S)NNC(=O)CCn1cc(C)cn1 | ? | -6.8 | -2.9 | 6.31µM* | 3.4%
Cc1ccccc1OCC(=O)N/N=C/c1ccc([N+](=O)[O-])o1 | 11.2µM* | . | -2.0 | 2.51µM* | -7.2%
CN(C)c1nc(NCc2ccccc2)nc(N/N=C/c2ccc(Cl)cc2Cl)n1 | -12.6% | 8.4 | -2.6 | 2.24µM* | 6.3%
Cc1cc(=O)[nH]c2c(C)cc(S(=O)(=O)N3CCOCC3)cc12 | . | 7.3 | 11.2 | . | .
COc1ccc(C(=O)NC(=S)NCC2CCCO2)cc1 (stereo unspecified) | ? | -2.0 | -2.5 | 12.6µM* | 11.4%
COc1cc(CNCCc2ccc(F)cc2)ccc1OCc1ccc(Cl)nc1 | -25.0% | -1.8 | -2.0 | 2.24µM* | 3.6%
O=C(CCCn1c(SCc2cc(=O)n3cc(Cl)ccc3n2)nc2ccccc2c1=O)NCC1CCCO1 (stereo unspecified) | -2.5% | . | 6.1 | -6.1% | 0.9%
COCCNC(=S)N/N=C(\C)c1ccc(Cl)s1 | 3.16µM* | -6.0 | -14.6 | 0.794µM* | 2.7%
O=C1CCCN1CC(O)CS(=O)(=O)Cc1ccc(Cl)c(Cl)c1 (stereo unspecified) | 0.8% | . | 0.8 | -7.6% | -1.5%
COc1ccc(O)c(/C=N/NC(=S)NCCc2ccccc2)c1 | 7.08µM* | ? | ? | 3.16µM* | 11.3%
O=C1c2ccc([N+](=O)[O-])cc2C(=O)N1Cc1cccnc1 | -26.8% | -3.8 | -4.1 | 1.26µM* | -13.2%
O=C(CC12CC3CC(CC(C3)C1)C2)N/N=C\c1ccc[nH]1 | 15.8µM* | 6.6 | -9.1 | 7.94µM* | -5.0%
NNc1nc(Nc2ccccc2)nc(Nc2ccccc2)n1 | -24.4% | -9.1 | -18.6 | 15.8µM* | 8.3%
Cc1ccc(NC(=O)NC(=O)N(c2ccccc2)S(C)(=O)=O)cc1 | 1.2% | 7.2 | 3.3 | 20.3% | ?
Cc1nc(-c2ccccn2)nc(N2CCOCC2)c1Cl | 1.8% | -8.8 | 53.6 | 35.2% | 1.4%
Cn1nc(-c2ccc(OCC(=O)Nc3cccnc3)cc2)c2ccccc2c1=O | 15.8µM* | -1.1 | -0.9 | 1.78µM* | -13.6%
CC(=O)N1CCOc2ccc(S(=O)(=O)N3CCC(C(=O)NCc4ccc(F)cc4)CC3)cc21 | -1.3% | 0.0 | -6.6 | 3.3% | -3.8%
CC(C)C[C@H](NC(=O)c1nc[nH]c1C(=O)N1CCc2ccccc2C1)C(=O)OC(C)(C)C | ? | -13.2 | -3.8 | 11.2µM* | -2.2%
COC(=O)[C@@]1(Cc2ccc(OC)cc2)[C@H]2c3cc(C(=O)N(C)C)n(CCc4ccccn4)c3C[C@H]2CN1C(=O)c1ccccc1 | 12.2% | . | . | 39.9% | .
CCCCCCCCCCCCCCCCCC(=O)NCCc1ccc(O)c(O)c1 | 6.9% | . | . | -0.6% | .
COC(=O)[C@@]1(Cc2ccc(OC)cc2)[C@H]2c3cc(C(=O)N(C)C)n(Cc4cccc5ccccc45)c3C[C@H]2CN1C(=O)c1ccccc1 | 0.2% | . | . | 18.5% | .
C/C(=N\NC(=O)c1nnn(-c2nonc2N)c1CSc1ccc(C)cc1)c1cccs1 | . | -15.7 | 9.6 | . | .
